# From publication PMC8384837, “Expanding the binding specificity for RNA recognition by a PUF domain”
# Target: PUM1 PUF domain R4-PFK (Homo sapiens, UniProt Q14671 828-1176, N971P;H972F;Q975K)
# Assay: yeast three-hybrid, YBZ-1, SC-Leu-His + 0.5 mM 3-AT, 4 days
# Conditions: tags: N-Gal4 AD-HA kept; label: inside an RPR1-promoter hybrid RNA with tandem MS2 sites; ssRNA
# Procedure, shortened: (§1)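 Pumilio-1 PUF domain libraries, randomized (NNK) at the three base-contacting residues of each repeat, were co-expressed with matching RNA elements from a centromeric plasmid in strain YBZ-1 (LexA–MS2 coat fusion, HIS3 reporter). Transformants were plated on SC-Leu (input) and SC-Leu-His + 0.5 mM 3-AT (selection) for four days, and repeat regions were PCR-amplified and Illumina-sequenced. The interaction score is the log2 change in variant frequency from input to selection, with pseudocount 1 where absent.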
# Sequence of PUM1 PUF domain R4-PFK (Q14671 828-1176 N971P/H972F/Q975K): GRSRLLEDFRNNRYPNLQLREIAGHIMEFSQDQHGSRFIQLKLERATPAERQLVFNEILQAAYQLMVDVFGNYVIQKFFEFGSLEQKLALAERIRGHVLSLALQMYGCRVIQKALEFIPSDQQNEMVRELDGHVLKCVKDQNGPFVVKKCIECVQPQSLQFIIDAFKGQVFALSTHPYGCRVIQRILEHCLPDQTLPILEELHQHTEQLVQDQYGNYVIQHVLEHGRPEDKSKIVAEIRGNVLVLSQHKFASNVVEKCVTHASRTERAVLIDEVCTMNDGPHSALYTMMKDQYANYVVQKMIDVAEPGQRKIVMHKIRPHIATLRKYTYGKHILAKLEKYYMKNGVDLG
row,Sequence,binding signal
1,GGCUAGAACUAGUGGAUCCCCCGGCGCCCGGCGGCUCGAGCCCGGGUAAGUGUACAUAGUCUGCAUGCCGCCGGGCGCCAUGCCUGCAGGUCGACUCUAGAAAACAUG,4.33 log2 enrichment (interaction score)
2,GGCUAGAACUAGUGGAUCCCCCGGCGCCCGGCGGCUCGAGCCCGGGUAAGUGUAUAUAGUCUGCAUGCCGCCGGGCGCCAUGCCUGCAGGUCGACUCUAGAAAACAUG,6.46 log2 enrichment (interaction score)
3,GGCUAGAACUAGUGGAUCCCCCGGCGCCCGGCGGCUCGAGCCCGGGUAAGUGUAAAUAGUCUGCAUGCCGCCGGGCGCCAUGCCUGCAGGUCGACUCUAGAAAACAUG,4.17 log2 enrichment (interaction score)

# Target: PUM1 PUF domain R3-LWE (Homo sapiens, UniProt Q14671 828-1176, C935L;R936W;Q939E)
# Assay: as above
# Conditions: tags: N-Gal4 AD-HA kept; label: inside an RPR1-promoter hybrid RNA with tandem MS2 sites; ssRNA
# Procedure, shortened: as §1
# Sequence of PUM1 PUF domain R3-LWE (Q14671 828-1176 C935L/R936W/Q939E): as the sequence (Q14671 828-1176 N971P/H972F/Q975K) above, with C108L, R109W, Q112E, P144N, F145H, K148Q counted along it
row,Sequence,binding signal
1,GGCUAGAACUAGUGGAUCCCCCGGCGCCCGGCGGCUCGAGCCCGGGUAAGUGUAAAUAGUCUGCAUGCCGCCGGGCGCCAUGCCUGCAGGUCGACUCUAGAAAACAUG,3.37 log2 enrichment (interaction score)
2,GGCUAGAACUAGUGGAUCCCCCGGCGCCCGGCGGCUCGAGCCCGGGUAAGUGUAAGUAGUCUGCAUGCCGCCGGGCGCCAUGCCUGCAGGUCGACUCUAGAAAACAUG,5.48 log2 enrichment (interaction score)
3,GGCUAGAACUAGUGGAUCCCCCGGCGCCCGGCGGCUCGAGCCCGGGUAAGUGUAAUUAGUCUGCAUGCCGCCGGGCGCCAUGCCUGCAGGUCGACUCUAGAAAACAUG,1.78 log2 enrichment (interaction score)
